Reference: the supplement of paper PMC11732987, “Enantioselective OTUD7B fragment discovery through chemoproteomics screening and high-throughput optimisation” (Communications Chemistry, 2025)

Experiments:
Assay in all cases: log2 ratio of Biotin-Ahx-Ub-VS probe labelling (fragment/DMSO); higher = less target engagement (more negative = stronger competition), active = hit call of the paper (q ≤ 0.05, log2 ratio ≤ -1)
Conditions in all cases: compound concentration: 200 uM; treatment time: 3 h
USP19 = target: T1, USP19 (UniProt O94966)
T1 sequence (whole entry): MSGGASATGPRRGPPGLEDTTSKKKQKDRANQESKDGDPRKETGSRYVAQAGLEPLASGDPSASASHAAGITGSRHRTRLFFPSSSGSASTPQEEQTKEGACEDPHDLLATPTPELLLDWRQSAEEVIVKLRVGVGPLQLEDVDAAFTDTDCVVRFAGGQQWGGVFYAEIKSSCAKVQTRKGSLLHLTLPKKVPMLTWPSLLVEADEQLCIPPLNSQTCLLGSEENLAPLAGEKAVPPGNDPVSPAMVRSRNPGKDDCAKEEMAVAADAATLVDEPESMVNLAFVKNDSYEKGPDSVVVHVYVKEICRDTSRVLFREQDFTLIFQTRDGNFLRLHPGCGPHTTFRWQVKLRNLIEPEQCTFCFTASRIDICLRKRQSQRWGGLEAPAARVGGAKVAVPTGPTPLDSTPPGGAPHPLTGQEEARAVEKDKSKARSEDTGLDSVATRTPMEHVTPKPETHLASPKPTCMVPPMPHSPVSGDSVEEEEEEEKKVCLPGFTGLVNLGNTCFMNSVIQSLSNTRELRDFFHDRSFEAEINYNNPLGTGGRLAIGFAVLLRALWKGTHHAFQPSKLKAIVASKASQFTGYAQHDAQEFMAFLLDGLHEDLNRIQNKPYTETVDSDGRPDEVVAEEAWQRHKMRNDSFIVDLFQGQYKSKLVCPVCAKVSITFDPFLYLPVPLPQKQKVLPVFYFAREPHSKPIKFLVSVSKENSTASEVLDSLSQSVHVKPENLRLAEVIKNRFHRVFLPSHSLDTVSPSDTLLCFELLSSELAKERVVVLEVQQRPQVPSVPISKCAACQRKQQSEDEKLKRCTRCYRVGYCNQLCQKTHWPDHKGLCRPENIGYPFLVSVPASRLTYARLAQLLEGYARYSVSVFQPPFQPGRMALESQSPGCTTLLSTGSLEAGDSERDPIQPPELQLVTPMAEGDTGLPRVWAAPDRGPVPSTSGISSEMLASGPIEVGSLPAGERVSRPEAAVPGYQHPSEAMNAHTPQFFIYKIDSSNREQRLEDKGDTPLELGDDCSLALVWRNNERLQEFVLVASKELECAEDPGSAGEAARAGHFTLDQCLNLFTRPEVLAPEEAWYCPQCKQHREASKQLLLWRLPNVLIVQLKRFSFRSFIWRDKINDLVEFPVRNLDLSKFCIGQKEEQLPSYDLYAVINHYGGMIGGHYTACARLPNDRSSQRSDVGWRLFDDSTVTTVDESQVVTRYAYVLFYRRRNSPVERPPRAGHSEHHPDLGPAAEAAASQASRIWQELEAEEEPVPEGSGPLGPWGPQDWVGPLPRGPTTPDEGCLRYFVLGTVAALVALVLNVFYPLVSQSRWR
How it was run: (§1)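 HEK293T lysate (495 µg per sample, in Tris/CHAPS/IGEPAL buffer with protease inhibitors) was treated in triplicate with fragment at 200 µM or with DMSO for 3 h. It was then treated with Biotin-Ahx-Ub-VS (0.5 µM final) for 1 h. Labelled DUBs were NeutrAvidin-enriched, digested with LysC and trypsin, and run by diaPASEF LC-MS/MS. Spectronaut label-free quantities were global-median-normalised. Values are average log2 ratios fragment/DMSO by unpaired t-test, using proteins with ≥2 unique peptides.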

USP22 = target: T2, USP22 (UniProt Q9UPT9)
T2 sequence (whole entry): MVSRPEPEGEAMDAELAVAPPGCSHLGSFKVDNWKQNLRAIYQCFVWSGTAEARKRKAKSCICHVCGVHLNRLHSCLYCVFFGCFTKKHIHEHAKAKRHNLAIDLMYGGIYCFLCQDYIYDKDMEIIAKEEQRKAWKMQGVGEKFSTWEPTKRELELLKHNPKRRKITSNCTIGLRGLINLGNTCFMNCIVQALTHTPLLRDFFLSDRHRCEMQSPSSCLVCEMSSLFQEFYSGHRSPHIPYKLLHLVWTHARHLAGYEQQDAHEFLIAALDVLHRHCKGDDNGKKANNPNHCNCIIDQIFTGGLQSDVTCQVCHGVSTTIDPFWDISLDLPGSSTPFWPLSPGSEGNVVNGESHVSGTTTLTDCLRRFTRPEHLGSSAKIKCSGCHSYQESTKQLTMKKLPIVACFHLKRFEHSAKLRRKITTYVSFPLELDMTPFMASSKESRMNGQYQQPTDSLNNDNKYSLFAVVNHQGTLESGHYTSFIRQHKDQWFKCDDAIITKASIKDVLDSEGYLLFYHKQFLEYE
How it was run: as §1

USP24 = USP24 (UniProt Q9UPU5)
How it was run: as §1

USP25 = target: T3, USP25 (UniProt Q9UHP3)
T3 sequence (whole entry): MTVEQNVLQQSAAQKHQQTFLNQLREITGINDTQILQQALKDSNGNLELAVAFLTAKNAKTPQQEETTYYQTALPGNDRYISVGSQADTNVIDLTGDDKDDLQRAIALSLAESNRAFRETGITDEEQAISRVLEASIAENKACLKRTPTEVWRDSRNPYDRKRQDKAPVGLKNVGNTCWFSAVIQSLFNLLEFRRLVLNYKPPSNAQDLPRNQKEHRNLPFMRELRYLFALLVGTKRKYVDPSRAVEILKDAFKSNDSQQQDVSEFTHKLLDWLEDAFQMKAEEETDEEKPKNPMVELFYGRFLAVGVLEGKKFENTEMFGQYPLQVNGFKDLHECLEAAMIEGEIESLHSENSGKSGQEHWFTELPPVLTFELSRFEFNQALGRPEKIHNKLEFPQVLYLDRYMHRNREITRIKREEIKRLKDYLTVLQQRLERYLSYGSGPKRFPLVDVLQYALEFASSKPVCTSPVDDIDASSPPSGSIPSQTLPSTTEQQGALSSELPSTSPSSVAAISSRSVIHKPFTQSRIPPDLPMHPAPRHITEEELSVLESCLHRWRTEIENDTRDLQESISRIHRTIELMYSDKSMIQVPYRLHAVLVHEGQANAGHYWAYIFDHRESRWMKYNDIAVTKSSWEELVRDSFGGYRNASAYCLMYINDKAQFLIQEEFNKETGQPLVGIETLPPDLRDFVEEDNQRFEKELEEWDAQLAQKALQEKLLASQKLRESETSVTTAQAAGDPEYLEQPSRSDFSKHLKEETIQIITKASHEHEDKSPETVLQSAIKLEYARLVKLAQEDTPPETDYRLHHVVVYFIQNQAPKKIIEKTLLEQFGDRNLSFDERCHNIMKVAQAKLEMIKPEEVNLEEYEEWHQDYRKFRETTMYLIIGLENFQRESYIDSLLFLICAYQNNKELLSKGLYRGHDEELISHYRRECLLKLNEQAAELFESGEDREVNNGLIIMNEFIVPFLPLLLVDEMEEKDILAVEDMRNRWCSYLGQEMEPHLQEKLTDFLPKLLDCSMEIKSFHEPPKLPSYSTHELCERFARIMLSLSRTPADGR
How it was run: as §1

USP28 = target: T4, USP28 (UniProt Q96RU2)
T4 sequence (whole entry): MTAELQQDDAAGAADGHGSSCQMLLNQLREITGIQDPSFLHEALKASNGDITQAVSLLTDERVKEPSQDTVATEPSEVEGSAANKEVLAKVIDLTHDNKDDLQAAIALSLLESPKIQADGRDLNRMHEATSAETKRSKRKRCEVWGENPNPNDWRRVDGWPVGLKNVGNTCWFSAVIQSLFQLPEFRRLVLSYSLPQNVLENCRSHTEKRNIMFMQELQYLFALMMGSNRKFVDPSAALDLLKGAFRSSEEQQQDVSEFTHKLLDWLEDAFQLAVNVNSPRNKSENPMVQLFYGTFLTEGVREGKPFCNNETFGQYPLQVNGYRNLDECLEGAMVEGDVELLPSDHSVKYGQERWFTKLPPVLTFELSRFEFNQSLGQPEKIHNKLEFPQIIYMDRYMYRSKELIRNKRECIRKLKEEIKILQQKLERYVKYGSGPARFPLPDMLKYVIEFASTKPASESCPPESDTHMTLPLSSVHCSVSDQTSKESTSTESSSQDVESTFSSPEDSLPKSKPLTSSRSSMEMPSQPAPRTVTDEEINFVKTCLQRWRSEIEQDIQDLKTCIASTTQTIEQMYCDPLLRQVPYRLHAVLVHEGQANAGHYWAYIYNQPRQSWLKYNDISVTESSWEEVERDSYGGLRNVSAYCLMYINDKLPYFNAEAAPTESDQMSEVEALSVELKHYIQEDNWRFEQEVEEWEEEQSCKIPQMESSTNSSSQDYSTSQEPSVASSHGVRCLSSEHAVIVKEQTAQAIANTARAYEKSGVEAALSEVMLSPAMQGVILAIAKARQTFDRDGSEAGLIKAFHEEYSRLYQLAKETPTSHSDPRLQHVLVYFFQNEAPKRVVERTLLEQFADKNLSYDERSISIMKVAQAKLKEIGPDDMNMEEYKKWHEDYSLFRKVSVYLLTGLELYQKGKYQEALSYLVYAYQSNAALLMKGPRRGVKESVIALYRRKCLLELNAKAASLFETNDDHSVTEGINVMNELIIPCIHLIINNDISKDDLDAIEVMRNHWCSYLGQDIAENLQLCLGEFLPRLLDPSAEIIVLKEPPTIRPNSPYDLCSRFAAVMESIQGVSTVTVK
How it was run: as §1

Measured: log2 ratio of Biotin-Ahx-Ub-VS probe labelling

USP24, sequence (Q9UPU5 whole entry): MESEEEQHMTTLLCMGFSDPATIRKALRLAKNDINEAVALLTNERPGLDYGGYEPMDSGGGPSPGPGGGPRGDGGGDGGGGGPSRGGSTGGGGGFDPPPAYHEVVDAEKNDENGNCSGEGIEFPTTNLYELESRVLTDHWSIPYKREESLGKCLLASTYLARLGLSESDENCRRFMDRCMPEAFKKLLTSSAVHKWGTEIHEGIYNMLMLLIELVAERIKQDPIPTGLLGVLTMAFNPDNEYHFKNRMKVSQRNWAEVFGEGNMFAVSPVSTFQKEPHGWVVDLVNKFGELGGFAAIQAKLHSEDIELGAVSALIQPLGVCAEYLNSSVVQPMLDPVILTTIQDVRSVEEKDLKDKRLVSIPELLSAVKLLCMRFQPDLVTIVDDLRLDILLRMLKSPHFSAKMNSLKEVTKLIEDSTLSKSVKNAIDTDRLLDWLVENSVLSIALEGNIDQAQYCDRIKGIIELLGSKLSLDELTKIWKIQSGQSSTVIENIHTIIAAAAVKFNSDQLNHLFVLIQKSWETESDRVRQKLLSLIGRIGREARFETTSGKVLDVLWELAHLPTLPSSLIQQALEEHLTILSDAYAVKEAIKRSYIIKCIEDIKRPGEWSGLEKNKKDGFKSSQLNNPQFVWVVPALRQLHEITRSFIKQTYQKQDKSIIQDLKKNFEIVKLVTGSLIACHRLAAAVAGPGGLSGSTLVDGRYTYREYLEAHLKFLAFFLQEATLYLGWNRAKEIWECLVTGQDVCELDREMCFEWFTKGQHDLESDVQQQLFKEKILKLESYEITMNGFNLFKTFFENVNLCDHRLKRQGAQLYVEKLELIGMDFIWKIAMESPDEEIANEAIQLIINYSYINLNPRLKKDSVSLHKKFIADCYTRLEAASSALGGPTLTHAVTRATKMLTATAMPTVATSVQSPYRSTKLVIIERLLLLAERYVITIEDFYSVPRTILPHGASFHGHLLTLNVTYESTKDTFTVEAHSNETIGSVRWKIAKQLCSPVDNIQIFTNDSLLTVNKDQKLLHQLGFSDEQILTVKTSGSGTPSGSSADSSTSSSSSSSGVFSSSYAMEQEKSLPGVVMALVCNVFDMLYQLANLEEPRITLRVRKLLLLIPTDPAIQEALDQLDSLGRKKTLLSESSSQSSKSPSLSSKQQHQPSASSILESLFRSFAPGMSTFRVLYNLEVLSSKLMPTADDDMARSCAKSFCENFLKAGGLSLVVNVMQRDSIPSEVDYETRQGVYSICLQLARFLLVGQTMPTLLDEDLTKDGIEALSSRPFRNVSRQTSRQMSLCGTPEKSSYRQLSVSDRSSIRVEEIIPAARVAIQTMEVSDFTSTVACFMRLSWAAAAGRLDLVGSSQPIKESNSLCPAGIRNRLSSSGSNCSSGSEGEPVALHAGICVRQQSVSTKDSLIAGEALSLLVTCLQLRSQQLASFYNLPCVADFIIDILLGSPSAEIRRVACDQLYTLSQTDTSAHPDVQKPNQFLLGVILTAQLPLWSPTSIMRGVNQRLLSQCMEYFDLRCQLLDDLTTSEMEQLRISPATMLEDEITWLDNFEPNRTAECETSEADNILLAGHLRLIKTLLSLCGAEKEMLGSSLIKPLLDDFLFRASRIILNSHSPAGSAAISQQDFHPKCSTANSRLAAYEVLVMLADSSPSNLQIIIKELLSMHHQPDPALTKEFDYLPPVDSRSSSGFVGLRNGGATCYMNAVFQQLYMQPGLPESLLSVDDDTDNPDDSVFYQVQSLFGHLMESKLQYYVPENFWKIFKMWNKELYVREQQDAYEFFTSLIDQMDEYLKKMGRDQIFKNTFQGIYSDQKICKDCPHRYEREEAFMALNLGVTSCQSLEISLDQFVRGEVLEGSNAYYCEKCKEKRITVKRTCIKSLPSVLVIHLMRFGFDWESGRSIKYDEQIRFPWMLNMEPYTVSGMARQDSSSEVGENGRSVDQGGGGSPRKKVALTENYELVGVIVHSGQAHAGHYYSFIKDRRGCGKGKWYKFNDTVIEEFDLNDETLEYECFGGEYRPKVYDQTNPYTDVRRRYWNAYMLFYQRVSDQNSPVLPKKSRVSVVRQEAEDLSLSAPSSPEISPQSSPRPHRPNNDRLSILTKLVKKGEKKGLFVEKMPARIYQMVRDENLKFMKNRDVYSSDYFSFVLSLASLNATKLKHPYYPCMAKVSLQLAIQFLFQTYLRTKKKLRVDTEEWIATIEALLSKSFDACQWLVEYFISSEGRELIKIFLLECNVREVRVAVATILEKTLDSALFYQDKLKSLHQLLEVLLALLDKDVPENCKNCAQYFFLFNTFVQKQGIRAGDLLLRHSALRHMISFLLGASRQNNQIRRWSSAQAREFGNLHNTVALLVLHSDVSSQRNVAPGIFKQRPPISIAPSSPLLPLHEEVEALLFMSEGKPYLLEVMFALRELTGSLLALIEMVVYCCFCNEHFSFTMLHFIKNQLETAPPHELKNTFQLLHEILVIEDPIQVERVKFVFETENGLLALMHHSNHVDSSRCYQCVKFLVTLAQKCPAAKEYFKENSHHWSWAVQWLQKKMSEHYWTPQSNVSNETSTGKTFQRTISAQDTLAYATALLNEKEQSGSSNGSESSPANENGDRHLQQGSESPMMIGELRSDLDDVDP

Cl.O=C(CCl)NCc1cc2c(nc1O)CCCC2
inactive: USP19 -0.0739 | USP22 -0.0357 | USP24 -0.254 | USP25 -0.59 | USP28 -0.576
